Measured values as given in PubChem BioAssay AID624297 (National Center for Advancing Translational Sciences (NCATS), 2012).
Screen size: about 340,000 compounds; about 6,200 (1.8%) were called active. Another 10% or so got no clear call; they are omitted. The call rests on the fitted dose curve; in most records, active means well fitted activation curve with a large enough effect; inconclusive means small, poorly fitted or top-dose-only effect; inactive means no such curve, though single readings can be large or run the other way. The list comes from a sample in which actives are over-represented; it also holds similar structures and randomly drawn compounds.

Assay: A quantitative high throughput screen for small molecules that induce DNA re-replication in SW480 colon adenocarcinoma cells. Further: nearly all actives have a fitted effect of over 55% in size. On re-replication activation: % of control where 0% means no effect.
Details: Hoechst DNA content imaging, 48 h; series mostly up to 46.1 µM; re-replication activation: at the top concentration
How it was run: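 250 cells/well; 23 nL cpd via pin tool; 48 hr, 37 C, 5% CO2; Hoechst 40 min; imager read of total nuclear intensity, ex 405/em 500-530 nm.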
Potency means the concentration at half of the fitted maximal effect.

SMILES | re-replication activation | Potency
N#C/C(=C(/O)COC(=O)COc1ccc(Cl)cc1)c1nc2ccccc2[nH]1 | – | 29.1 µM (active)
Cc1ccsc1C(=O)OCC(=O)NCCc1ccccc1 | 1.54% (inactive) | –
Cc1noc(C)c1C(=O)NCCc1ccc(S(N)(=O)=O)cc1 | -15.5% (inactive) | –
Cn1c(N)c(C(=O)COC(=O)c2ccc3ccccc3c2)c(=O)n(C)c1=O | -2.62% (inactive) | –
CC(C)(C)C(=O)Nc1cccc(-c2ccc[nH]2)n1 | -4.35% (inactive) | –
COc1ccc2[nH]cc(/C=C(/C#N)S(=O)(=O)c3ccccc3)c2c1 | -1% (inactive) | –
CC(=NNC(=O)c1ccncc1)c1ccc(Cl)c(Cl)c1 | 23.1% (inactive) | –
Cc1nn(Cc2ccc(C(=O)N3N=C(C(F)F)CC3(O)C(F)F)cc2)c(C)c1[N+](=O)[O-] (stereo not drawn) | -0.343% (inactive) | –
Cc1cc(C#N)c(SCC(N)=O)nc1-c1ccc(F)cc1 | -0.723% (inactive) | –
COc1ccc(Cn2cc(CN3CCS(=O)(=O)N(Cc4ccc(-c5cccc(Cl)c5)cc4)C(C)C3=O)nn2)cc1 (stereo not drawn) | 4.08% (inactive) | –
COC1C(CO)OC(n2cnc3c(=S)nc(N)[nH]c32)C1O (stereo not drawn) | -3.09% (inactive) | –
c1ccc(-n2nnnc2-c2cccnc2)cc1 | -6.03% (inactive) | –
COCCCN1C(=O)C(=O)/C(=C(/O)c2ccc3c(c2)CC(C)O3)C1c1cccnc1 (stereo not drawn) | 10.1% (inactive) | –
CCCCC[C@@H]1C=C(C(=O)O)[C@H](c2ccc(C#N)cc2)N1S(=O)(=O)c1ccc(C)cc1 | -62.7% (inactive) | –
CC1(C)C(=O)CCC2(C)C1=CCC1C2C(=O)CC2(C)C1CCC2(O)C(=O)CO (stereo not drawn) | -5.75% (inactive) | –
Cc1nc2ccccc2nc1N/N=C/c1ccc(O)cc1O | – | 1.64 µM (active)
COc1ccc(C(=O)N(C)Cc2ccc(OC)c(OC)c2OC)cc1S(=O)(=O)N1CCOCC1 | -16.5% (inactive) | –
O=C1C(Cl)=C(Oc2ccccc2)C(=O)c2ccccc21 | – | 2.06 µM (active)
CC1CCCCC1NCC(=O)Nc1ccccc1C(=O)Nc1ccccc1 (stereo not drawn) | -3.41% (inactive) | –
COc1ccc(CCNC(=O)COC(=O)c2cc(=O)c3ccccc3o2)cc1 | -28.9% (inactive) | –
Cc1sc2nc(SCCO)n(-c3ccccc3)c(=O)c2c1C | -5.37% (inactive) | –

SMILES | re-replication activation | Potency
O=C(NCC1CCCO1)c1cc2c([nH]c3ccccc32)c(-c2ccc(F)cc2)n1 (stereo not drawn) | 4.34% (inactive) | –
Cc1cc(C(=O)N/N=C/c2ccccn2)c2ccccc2n1 | -16.3% (inactive) | –
NNC(=O)c1ccc(Cl)cc1Cl | 0.838% (inactive) | –
Cc1ccc(S(=O)(=O)c2c(COC(=O)c3cccc(Cl)c3)c(-c3ccccc3)nn2C)cc1 | -8.27% (inactive) | –
Cc1ccc(COc2ccc(/C=N/NC(=O)CN3CCCCC3)cc2)cc1 | 0.267% (inactive) | –
Cc1ccc(CNC(=O)CCNC(=O)Cn2ccc3ccccc3c2=O)cc1 | 9.14% (inactive) | –
Cc1ccccc1N1CCN(C(=O)c2cccnc2)CC1 | 16.6% (inactive) | –
O=C(COc1ccc([N+](=O)[O-])cc1Cl)Nc1ccc2[nH]c(=O)[nH]c2c1 | -3.8% (inactive) | –
O=S(=O)(NCC1CN(S(=O)(=O)c2ccc3c(c2)OCCO3)C1)c1c(F)cccc1F | -0.716% (inactive) | –
Cc1ccnc(NC(=O)C2CCN(S(=O)(=O)c3c(C)c(C)cc(C)c3C)CC2)c1 | – | 16.4 µM (active)
CCn1nc(NC(=O)c2ccco2)c2cc3ccc(C)cc3nc21 | – | 9.2 µM (active)
Cc1ccc(S(=O)(=O)N2[C@@H](c3cccc4ccccc34)C(C(=O)O)=C[C@H]2C(C)(C)C)cc1 | -25.3% [at 9.22 µM] (inactive) | –
COc1ccc2sc(-c3ccc(S(C)(=O)=O)cc3)c(-c3ccc(C(N)=O)cc3)c2c1 | 15.8% (inactive) | –
COc1ccc(C(CCN(Cc2ccc(OC)c(OC)c2)C(=O)CCl)c2ccccc2)cc1 (stereo not drawn) | – | 23.1 µM (active)
Cc1nc2ccc(NC(=O)c3cccc(S(=O)(=O)N4CCOCC4)c3)cc2s1 | 3.07% (inactive) | –
CCOc1ccc2nc(NC(=O)CSc3nc4c(c(=O)n(C)c(=O)n4C)n3CC)sc2c1 | -4.89% (inactive) | –
O=C(Nc1ccc(O)cc1)c1ccccc1O | -4.02% (inactive) | –
CN1C=CC=C/C1=C1\SC(=S)N(Cc2ccccc2)C1=O | – | 23.1 µM (active)
COc1ccc(-c2ccc(Nc3ccc(S(=O)(=O)N4CCCC4)cc3)nn2)cc1OC | 6.25% (inactive) | –
COc1ccc(OC)c(NC(=O)COC(=O)Cc2ccsc2)c1 | -7.6% (inactive) | –
O=C(NCCc1ccc(F)cc1)c1ccc2nccnc2c1 | -5.68% (inactive) | –

SMILES | re-replication activation | Potency
COc1ccc(Br)cc1/C=N/Nc1ccc(S(=O)(=O)Nc2ccccc2C(=O)O)cc1[N+](=O)[O-] | -2.84% (inactive) | –
Cc1noc(C)c1S(=O)(=O)N(C)C[C@H]1Oc2ccc(NC(=O)C3CC3)cc2C(=O)N([C@H](C)CO)C[C@@H]1C | -7.8% (inactive) | –
CC[C@]1(C(=O)OC)[C@H]2C(=O)N(Cc3ccccc3)C(=O)[C@H]2[C@H]2CN=C(SCc3ccc(C#N)cc3)N21 | -4.58% [at 9.22 µM] (inactive) | –
Cc1ccc(S(=O)(=O)N2CCCCC2)cc1C(=O)N1CCN(CCO)CC1 | 4.03% (inactive) | –
O=C(CN1C(=O)NC2(CCCC2)C1=O)OCCOc1ccc(F)cc1 | -58.9% (inactive) | –
COC(=O)Cc1c(-c2[nH]c3ccccc3c2CC(=O)OC)[nH]c2ccccc12 | 2.42% (inactive) | –
COc1ccc(CC(=O)N[C@@H]2c3cc(OC)c(OC)cc3C[C@H]2OCc2ccccc2)cc1 | 4.24% (inactive) | –
CCCCN(CCCC)CC(O)Cn1c2ccccc2c(=O)c2ccccc21 (stereo not drawn) | – | 7.31 µM (active)
C[C@H](NC(=O)OC(C)(C)C)c1nnc(SCC(=O)Nc2ccc(Br)cc2)o1 | -0.601% (inactive) | –
CC(NC(=O)C(=O)NN=C1CCC(C(C)(C)C)CC1)c1ccccc1 (stereo not drawn) | – | 0.731 µM (active)
O=C(CC1Nc2ccccc2NC1=O)Nc1ccccc1 (stereo not drawn) | – | 12.6 µM (active)
CCc1ccc2c(c1)C1(NN=C(c3ccccc3)S1)C(=O)N2 (stereo not drawn) | – | 10.3 µM (active)
COc1ccc2c(C(=O)c3ccc(C)cc3)n(CCC(N)=O)[n+]([O-])c2c1 | 1.41% (inactive) | –
COc1ccc(COC(=O)NC(C(=O)O)c2ccccc2)cc1 (stereo not drawn) | 2.12% (inactive) | –
Cc1ccc(NC(=O)c2csc3c2CCCC3)cc1 | -1.8% (inactive) | –
CCOC(=O)C1(CCOc2ccccc2)CCN(Cc2cc(OC)c(O)cc2Cl)CC1 | 0.743% (inactive) | –
O=C1OC(Cc2ccccc2)C(c2ccccc2)C1=O (stereo not drawn) | -2.6% (inactive) | –
COc1ccc(-c2c(-c3ccc(OC)cc3O)nc(C)nc2C(F)(F)F)cc1 | -1.41% (inactive) | –
Cc1ccc(Cn2c(C)c3cnn(CC(=O)NCCN4CCOCC4)c(=O)c3c2C)cc1 | -3.76% (inactive) | –
O=C(CSc1ncn[nH]1)Nc1ccc(Br)cc1Br | 0.649% (inactive) | –
CC(=O)Nc1ccc(Nc2cc(C)nc(Nc3ccc(NC(C)=O)cc3)n2)cc1 | 9.33% (inactive) | –
